Active and inactive are the calls of the source.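 Rule for the calls: active = viability loss from added drug above about 55%, and viability with drug at most 40%, in both replicates (limit read from the data, passing the limit was not always enough); inconclusive = both conditions met in only one replicate; inactive = neither replicate meets both conditions.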

A short description of the assay: MRP1 drug-resistance reversers in H69AR cells – cell-based, doxorubicin co-treatment, pilot screen (AID 601). The following applies: H69AR cells + 2 uM doxorubicin, CellTiter-Glo, 72 h; at 10 µM; hits give high values.
Consider `CC(C)(C)OC(=O)N1CC=C2C(C#N)=C(N)C(C#N)(C#N)[C@H](c3cccnc3)[C@H]2C1`, for which the differential viability (reversal) is -12.4% (inactive).

As to `COc1cccc(N(C(=O)c2ccco2)C(C(=O)NC2CCCC2)c2ccc(N(C)C)cc2)c1` (stereo not given), the differential viability (reversal) is 14.6% (inactive). For `CCOC(=O)C1(C(=O)OCC)C(c2ccccc2)CC(O)N1C(C)=O` (stereo not given), the differential viability (reversal) is 6.16% (inactive). The result for `Cc1cccc(NC(=O)c2cnc3sccn3c2=O)n1` reads 8.25% (inactive). With `CCCn1c(SCC(=O)Nc2nnc(-c3ccccc3)s2)nnc1-c1ccccn1`, the differential viability (reversal) is 5.49% (inactive).

Regarding `COc1ccc(-c2c3c(=O)n(C)c(=O)n(C)c3cn2-c2cccc(OC)c2)cc1`, the differential viability (reversal) is -3.48% (inactive). Take `CCOC(=O)C1CCN(Cc2ccc(C(=O)OC)cc2)CC1`: the differential viability (reversal) is 4.25% (inactive).

Consider `O=C1c2ccccc2C(Nc2ccc3c(c2)OCCO3)N1Cc1ccco1` (stereo not given), for which the differential viability (reversal) is -22.6% (inactive). For the compound `COc1cc(/C=N/n2c(C)nnc2C)cc(OC)c1OC`, the differential viability (reversal) is 19.3% (inactive). As to `Cc1cccc(N(C)C(=O)c2cc3cc4ccc(C)cc4nc3o2)c1`, the differential viability (reversal) is -36.7% (inactive). Regarding `Cc1cc(NC(=O)CSc2nccn2-c2ccc(Cl)cc2)no1`, the differential viability (reversal) was 28% (inactive). With `Cc1ccc2[nH]c(=O)c(CN(CCCO)S(=O)(=O)c3c(C)ccc4nsnc34)cc2c1`, the differential viability (reversal) is 4.04% (inactive). On to `Cc1ccc(S(=O)(=O)C2(C(=O)N3CCCCCC3)CC2)cc1`, for which the differential viability (reversal) was 1.4% (inactive). The value for `COc1cc(CN2CCSCC2)cc(OC)c1OC` was 21% (inactive); that for `CCOc1ccc(-c2nc(S(=O)(=O)c3ccccc3)c(NCc3cccnc3)o2)cc1` was 6.18% (inactive).

For the origin of these results see PubChem BioAssay.
